In the library only some 7.2% were active in any assay of this set; here they are far more common.
ALR inh: inhibitors of human ALR sulfhydryl oxidase, primary screen, biochemical, H2O2 detection, HRP-luminol luminescence, single point; FAD-linked sulfhydryl oxidase ALR (Homo sapiens), P55789; purified ALR, DTT oxidation; inhibition, % (no concentration beside the values); 3.8% of 290,000 active; AID 485317, 2010;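 active means mean replicate inhibition above about 79%, with every replicate also reaching it, limit read from the data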
AHR act: AHR activators, primary screen, cell-based, luminescence, luciferase reporter, human | AHR-responsive luciferase reporter cells | 2.5% of 320,000 active | Aryl hydrocarbon receptor (Homo sapiens), P35869 | activation, % at 5 µM | AID 2796, 2010; in the data active means activation above about 47%;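 further: 0% = vehicle wells and 100% = reference agonist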
VLA-4 inh: inhibition in human VLA-4 binding assay, primary screen, VLA-4 allosteric modulator project, MLPCN library, flow cytometry, VLA-4 expressing cells | inhibition, % (about 7 µM as worked out from the volumes in the protocol) | 0.2% of 330,000 active | AID 2557, 2010 | Integrin alpha-4 (Homo sapiens), P13612 | ligand binding flow cytometry; in the data active means inhibition above about 50%
Efflux pump inh: inhibitors of Candida efflux pumps in yeast, primary screen, S. cerevisiae, Nile Red, multiplex | inhibition, % at 10 µM | 0.44% of 330,000 active | AID 485275, 2010 | S. cerevisiae Candida pump triplex;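 active means plate passing quality check with inhibition over a set limit, or well fluorescence over plate mean plus 4 SD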;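 further: Nile Red retained in pooled yeast measured as flow cytometry median fluorescence; 0% = buffer negative control and 100% = Enniatin B positive control; higher means more Nile Red kept so more efflux inhibition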
SUMO Mot1 rescue: yeast Mot1-301 growth rescue at high temperature, primary screen, SUMOylation pathway inhibitor project, S. cerevisiae, ATP luminescence, 38.5C. 1% of 320,000 active. growth rescue, % at 18.8 µM. S. cerevisiae Mot1-301 growth rescue; percent above DMSO median, 100 means doubled;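 active means every valid replicate shows activation above 250% relative to neutral control wells; inactive means the rest, any valid replicate at or below 250%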;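 further: OY570 slx delta 5 strain wells were the positive control but not used for scaling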
Bfl-1 A1 inh: caspase 3/7 activation in MEF A1-2A-BIM cells, primary screen, A1 inhibitor project, cell-based, luminescence, HTS; Caspase-Glo 3/7 luminescence, 3 h; percent of clofoctol response, vehicle zero; caspase activation, % (test concentration not listed); 0.066% of 330,000 active; AID 2462, 2010;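 active means over half of replicate activation scores above 10%, or exactly half above 10 with the replicate mean above 10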
AHR act cf: AHR activators, confirmation, cell-based, luminescence, luciferase reporter, human | human cells, AHR-responsive luciferase reporter | activation, % at 9 µM | 87% of 2,300 active | AID 2845, 2010 | shares compounds with AHR act; in the data active means activation above about 49%;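 further: HepG2 hepatoma cells carrying a DRE-driven firefly luciferase reporter; 0% = vehicle wells and 100% = reference agonist wells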
PXR act counter: human PXR activators, counter-screen for AHR activator project, cell-based, luciferase luminescence; shares compounds with AHR act; AID 434939, 2010; 88% of 2,300 active; cell-based PXR reporter; activation, % at 11.6 µM; in the data active means activation above about 11%;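 further: human hepatoma DPX-2 cells expressing full-length human PXR; 0% = DMSO and 100% = reference agonist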
* marks the source's active call; other numbers are inactive results; i = inactive; x = no result shown.

SMILES	ALR inh	AHR act	VLA-4 inh	Efflux pump inh	SUMO Mot1 rescue	Bfl-1 A1 inh	AHR act cf	PXR act counter
CCN1CCn2c3c(c4cc(Cl)ccc42)CCCC31 (centres undefined)	51	118*	13	0	1	0	62*	48*
Cc1ccc(/C=C/C(=O)c2ccccc(=O)c2O)c(C)c1	38	94*	-5	0	-28	0	12	17*
O=C1CCc2cc(S(=O)(=O)N3CCCC3C(=O)NC3CCCCCCC3)ccc2N1 (centres undefined)	-28	4	-1	0	5	0	x	x
COc1cccc(-c2c(NC(=O)c3ccco3)oc3ccc(Cl)cc3c2=O)c1	5	104*	-91	0	6	-1	84*	57*
COc1ccc(/C=N/Nc2cc(C)nc3ccccc23)cc1	56	120*	9	0	-5	0	50*	x
CCOc1ccc(S(=O)(=O)N2CCC(C(=O)NC3CC3)CC2)cc1C	1	1	5	0	0	0	x	x
COc1ccc(C(=O)NC(Nc2ccc(C)cc2)C(Cl)(Cl)Cl)cc1 (centres undefined)	46	10	-22	0	-21	0	x	x
Cc1ccccc1C(=O)Nc1ccccc1N1CCCCC1	-12	3	2	0	-4	0	x	x
O=C(Nc1ccc(Cl)cc1)Nc1ccc(N2CCC(C(F)(F)F)CC2)nc1	x	3	0	0	13	0	x	x
Cc1cc(NC(=O)CSc2ccc(F)cc2)no1	x	3	-10	0	x	0	x	x
Cn1cc(CNC(=O)C23CC4CC(CC(C4)C2)C3)cn1	-4	5	4	0	16	0	x	x
Cn1ncc(Cl)c1C(=O)Nc1ccc2c(c1)OCO2	-28	123*	-7	0	11	0	117*	13*
COc1ccc(/C=C/c2cccc[n+]2C)c(O)c1	x	-4	-17	0	-7	0	x	x
Cc1csc(NC(=O)c2oc3ccccc3c2C)n1	5	83*	-3	0	8	0	136*	27*
O=C(Nc1ccc(F)cc1)c1ccc2nc[nH]c2c1	-7	147*	13	0	-15	-3	136*	14*
NC(=O)c1ccc(C(F)(F)F)cn1	-15	3	8	0	-13	1	x	x
COC(=O)CSc1nc2c(cnn2-c2ccc(Cl)cc2)c(=O)[nH]1	4	2	-1	0	14	0	x	x
COc1ccc(N(CCCN2C(=O)c3cccc4cccc(c34)C2=O)C(=O)c2cccs2)cc1	-9	100*	2	0	-17	0	140*	93*
COc1ccccc1-c1nc(-c2ccc(Br)o2)no1	50	91*	-19	0	3	-8	131*	58*
COc1ccc(NC(=O)CSc2nncc3ccccc23)cc1	71	-6	-3	0	7	1	x	x
COc1ccc(Nc2ncnc3ccc(Br)cc23)cc1OC	-3	86*	8	0	-7	1	72*	18*
N=c1n(N)c2ccccc2n1CC(=O)c1ccc(Br)cc1	-6	83*	4	0	-7	1	86*	10
COc1ccccc1-c1nnc(SCC(=O)Nc2c(Cl)cccc2Cl)o1	-11	80*	15	0	8	-1	95*	83*
Cc1cc2ncn(/N=C/c3ccc([N+](=O)[O-])s3)c2cc1C	-28	12	5	0	27	0	x	x
CCCCC(=O)Nc1cccc2c1C(=O)N(c1ccccc1)C2=O	x	19	-16	0	16	0	x	x
SMILES	ALR inh	AHR act	VLA-4 inh	Efflux pump inh	SUMO Mot1 rescue	Bfl-1 A1 inh	AHR act cf	PXR act counter
COc1ccc(/C=C/C(=O)c2cc3c(cc2N)OCO3)cc1	48	96*	-3	0	x	-8	128*	26*
O=C(Nc1ccc(F)cc1)c1ccc2nsnc2c1	3	96*	5	0	90	-6	124*	26*
CCn1cc(CNC(=S)Nc2cccc(Cl)c2C)cn1	x	3	4	0	-14	0	x	x
Cn1c(=O)c([N+](=O)[O-])c(NCCCn2ccnc2)c2ccccc21	-18	80*	8	0	-14	-1	110*	27*
C=CCn1c(=N)n(CC(=O)c2ccccc2)c2ccccc21	x	102*	11	1	-11	0	88*	47*
COc1ccc(-c2csc(-c3cccs3)n2)c(OC)c1	-16	80*	-9	0	-12	-7	119*	39*
O=C(Nc1ccc(Br)cc1)c1cnc[nH]1	6	109*	-3	0	-13	-1	68*	18*
CCN(CC)c1ccc(/C=N/NC(=O)C2CC2)cc1	100*	85*	-8	0	-11	0	77*	44*
O=C(N/N=C/c1ccc2cccc(OCc3ccccc3)c2n1)c1ccc(Cl)cc1	2	99*	-12	0	4	-1	70*	13*
Cc1csc(NC(=O)c2nc(-c3ccccc3)n(-c3ccccc3)n2)n1	27	18	18	0	-7	2	x	x
CCCCNC(=O)CC1Nc2ccccc2NC1=O (centres undefined)	8	86*	23	0	-5	0	52*	58*
CCOc1ccccc1NC(=O)CSc1nc(=O)n(Cc2ccccn2)c2c1CCC2	x	0	1	0	-6	0	x	x
Cc1ccc(Nc2ncnc(N)n2)cc1C	1	7	5	0	-13	-1	x	x
N#CC1=C(S)N=C(N)C(c2nc(-c3ccccc3)cs2)C12CCCCC2 (centres undefined)	-3	-1	-4	0	9	-1	x	x
N#Cc1c(-c2ccccc2)nc(SCC(=O)NC2CCCCC2)[nH]c1=O	55	1	1	0	14	2	x	x
Cc1cccc(NC(=S)N/N=C/c2cccc([N+](=O)[O-])c2)c1	-3	134*	-3	0	26	2	145*	41*
